The source of these data is PubChem BioAssay (NCATS).

Results filed as inconclusive are left out. Active and inactive are the calls of the source. Calls follow the shape of the dose curve; as a rule, active = well fitted curve in the direction sought with a large enough effect in the signal ratio (not every such curve was filed as active); inconclusive = small, poorly fitted or top-dose-only effect, or effect the other way, or a change in a side signal; inactive = no such curve, though single readings can be large or run the other way; the % refers to the signal ratio.

In this assay the target is Tyrosine-protein phosphatase non-receptor type substrate 1 (Homo sapiens) + Leukocyte surface antigen CD47 (Homo sapiens) (UniProt P78324+Q08722). Description: CD47-SIRPalpha protein protein interaction - HTRF assay qHTS validation (AID 1347058). Conditions: TR-FRET HTRF CD47-His / biotin-SIRPalpha binding, ratio 665/615; series mostly up to 38.3 µM. The text has this: SIRPalpha is a myeloid cell expressed immunomodulatory receptor that binds the tumor expressed immune checkpoint CD47. Therapeutic disruption of this interaction leads to immune-mediated tumor rejection. This assay was used to quantitate CD47-SIRPalpha binding biochemically and evaluate chemical libraries for novel CD47-SIRPalpha inhibitors. To recapitulate the biological interaction of CD47 and SIRPalpha, we designed expression constructs to produce their recombinant, soluble, extracellular interaction domains. CD47 was produced with an N-terminal 6His tag. SIRPalpha was produced with an N-terminal Avi-Tag for site-specific biotin incorporation. The CD47-SIRPalpha interaction was measured by TR-FRET using affinity tag linked reagents (anti-6His-Eu donor and streptavidin-XL665 acceptor). SIRPalpha without biotin incorporation was used as a positive control inhibitor.
Sequence of Tyrosine-protein phosphatase non-receptor type substrate 1 (Homo sapiens) + Leukocyte surface antigen CD47 (Homo sapiens) (P78324 whole entry, looked up, the tested form may be a part): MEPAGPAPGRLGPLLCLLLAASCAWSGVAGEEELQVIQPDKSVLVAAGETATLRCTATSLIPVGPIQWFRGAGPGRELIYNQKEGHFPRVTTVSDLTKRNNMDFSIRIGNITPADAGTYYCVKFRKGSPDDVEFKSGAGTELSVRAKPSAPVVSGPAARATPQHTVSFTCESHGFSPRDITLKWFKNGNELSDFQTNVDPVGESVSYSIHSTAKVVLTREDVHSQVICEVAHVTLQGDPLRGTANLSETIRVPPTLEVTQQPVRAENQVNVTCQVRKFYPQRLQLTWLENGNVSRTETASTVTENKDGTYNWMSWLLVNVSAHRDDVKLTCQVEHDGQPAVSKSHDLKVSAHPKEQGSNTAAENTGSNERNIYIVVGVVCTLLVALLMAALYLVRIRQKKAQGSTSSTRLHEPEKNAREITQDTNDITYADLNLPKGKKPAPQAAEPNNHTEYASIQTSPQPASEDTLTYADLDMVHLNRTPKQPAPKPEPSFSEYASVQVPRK
Sequence of Tyrosine-protein phosphatase non-receptor type substrate 1 (Homo sapiens) + Leukocyte surface antigen CD47 (Homo sapiens) (Q08722 whole entry, looked up, the tested form may be a part): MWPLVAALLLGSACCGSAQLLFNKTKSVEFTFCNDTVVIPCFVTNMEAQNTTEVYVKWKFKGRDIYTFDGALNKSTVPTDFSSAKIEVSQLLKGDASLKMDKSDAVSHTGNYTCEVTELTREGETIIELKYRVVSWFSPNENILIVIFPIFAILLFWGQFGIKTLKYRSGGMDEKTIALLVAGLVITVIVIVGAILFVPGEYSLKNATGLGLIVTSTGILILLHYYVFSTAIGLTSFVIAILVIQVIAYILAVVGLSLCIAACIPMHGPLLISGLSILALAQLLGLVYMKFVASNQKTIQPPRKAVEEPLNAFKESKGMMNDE
SEQUENCE No. (e.g., 1, 2, 3, etc.); […] (e.g., Cells, Incubation, Reagent, etc.); VALUE and DESCRIPTION.
1a. Reagent. 3 uL CD47-His (12.5 nM) and Anti-His Eu Donor reagent (0.7 nM) added to respective wells in Assay buffer; white/solid bottom high base, med bind 1536-well plates (Greiner 789075)
1b. Reagent. 2 uL Assay buffer negative control for background fluorescence
2. Reagent. 23 nL library compounds (7-pt, 1:4 intraplate titration series) or DMSO control transferred by Pin Tool
3. Centrifuge. Centrifuge plate for 30 s at 1000 RPM
4. Incubation.#Incubate reagents at room temperature for 30 min, protected from light
5. Reagent. 2 uL SIRPalpha-biotin (100 nM) in Assay buffer
6. Incubation.#Incubate reagents at room temperature for 30 min, protected from light
7. Reagent. 1 uL SAV-XL665 (85 nM) acceptor reagent added to respective wells
8. Centrifuge. Centrifuge plate for 30 s at 1000 RPM
9. Incubation. Incubate reagents at room temperature for 30 min, protected from light
10. Detector. Measure Top TR-FRET on EnVision (Eu/APC filter set); calculate ratio Ch1/Ch2
1. Assay buffer composition.#Phosphate buffered saline (PBS; 10 mM Phosphate, 137 mM NaCl, and 2.7 mM KCl; pH 7.4), 0.05% IGEPAL CA-630
2. 23nL of […] library compounds (7 plates) or DMSO vehicle control transferred to 9 Greiner white/solid bottom high base, TC plates in 7 interplate 1:5 titrations (see Yasgar, A. et al. 2008) with Pintool. Two of the 9 plates are DMSO-only in compound field at beginning and end of compound library-treated plates.
10. Detector settings#Mirror = LANCE/DELFIA Dual Enh; Ex. Filter = UV2[TRF] 320; Em. Filter = APC 665; 2nd Em. Filter = Europium 615; Measurement h = 6.5; Ex. light (%) = 100; Delay = […]; Window t = 100 us; No. Seq. windows = 1; Time between flashes = 2000us; No. of flashes = 100; No. of flashes for 2nd detector = 100; Calculation: "Ratio Ch1/Ch2"
(In general: TR-FRET usually uses a lanthanide donor and a delayed reading to cut background.)
On to `C[N+]1(C)C2CCC1CC(OC(=O)C(CO)c1ccccc1)C2` (stereo not given), for which the outcome was inactive.

On to `NCCc1c[nH]c2ccccc12`, for which the outcome was inactive.

In the case of `CC1=NN=C(c2ccc(N)cc2)c2cc3c(cc2C1)OCO3`, the result was inactive.

For `O=C(N[C@H]1CN2CCC1CC2)c1ccc(Cl)cc1`, the outcome was inactive.

`CS(=N)(=O)CC[C@H](N)C(=O)O` (stereo not given in full): the result was inactive.

Take `CN1C2CCC1CC(OC(=O)c1cc(Cl)cc(Cl)c1)C2` (stereo not given): the outcome was inactive.

As for `C[C@]12CCC3C(CC[C@H]4C[C@H](O)CC[C@]34C)C1CC[C@@H]2C(=O)CO` (stereo not given in full), the outcome was inactive.

In the case of `C=CCN1CC[C@]23CCCCC2[C@H]1Cc1ccc(O)cc13` (stereo not given in full), the outcome was inactive.

For `CNCCc1ccc(O)c(O)c1`, the outcome was inactive.

Consider `NC(CCP(=O)(O)O)C(=O)O` (stereo not given), for which the result was inactive.

Take `NCc1cc(=O)[nH]o1`: the result was inactive.

As for `Cc1nccc2c1[nH]c1ccccc12`, the result was inactive.

Consider `COc1cc(C(O)CN)ccc1O` (stereo not given), for which the result was inactive.

For `O=C(O)CC[N+](=O)[O-]`, the result was inactive.

For the compound `CCCN1CCC[C@H](c2cccc(O)c2)C1`, the outcome was inactive.

Consider `NC(CP(=O)(O)O)C(=O)O` (stereo not given), for which the result was inactive.

As to `CCCN(CCC)C1CCc2ccc(O)cc2C1` (stereo not given), the outcome was inactive.

For the compound `CN[C@@H]1C[C@@H](c2ccc(Cl)c(Cl)c2)c2ccccc21`, the result was inactive.

`C[C@@H]1O[C@H](C[N+](C)(C)C)C[C@H]1O`: the result was inactive.

For `NC(=O)CN1CC(O)CC1=O` (stereo not given), the outcome was inactive.

For the compound `NC(=NCCC[C@H](N)C(=O)O)N[N+](=O)[O-]`, the outcome was inactive.

As to `CNCCc1c[nH]c2ccc(O)cc12`, the outcome was inactive.

With `O=C(O)Cc1cnc[nH]1`, the outcome was inactive.

On to `NCCc1c[nH]c2ccc(O)cc12`, for which the outcome was inactive.

For the compound `O=C1CCCN1CC#CCN1CCCC1`, the outcome was inactive.

As to `c1ccc(CCCN2CCN(CCOC(c3ccccc3)c3ccccc3)CC2)cc1`, the outcome was inactive.

As for `C[C@@H](N)Cc1cnc[nH]1`, the result was inactive.

In the case of `NC(N)=NOCCC(N)C(=O)O` (stereo not given), the outcome was inactive.

For `NC1CCc2cc(O)c(O)cc2C1` (stereo not given), the outcome was inactive.

`CC[C@@H](C(N)=O)N1CCCC1=O`: the result was inactive.

With `C[N+](C)(C)CC(=O)O`, the result was inactive.

As for `Cn1cnc(CCN)c1`, the outcome was inactive.

In the case of `O=C(O)[C@@H]1CCN1`, the result was inactive.

`C/C=C(/C)C(=O)O[C@H]1C(C)=C2[C@H]([C@@H]1OC(=O)CCCCCCC)[C@@](C)(OC(C)=O)C[C@H](OC(=O)CCC)[C@@]1(O)[C@H]2OC(=O)[C@@]1(C)O`: the result was inactive.

In the case of `CCCN(CCC)[C@@H]1CCc2ccc(O)cc2C1`, the result was inactive.

Regarding `Clc1cnc(Oc2ccc(Oc3ncc(Cl)cc3Cl)cc2)c(Cl)c1`, the result was inactive.

Take `S=C(NC1CCCCC1)N1CCC(c2cnc[nH]2)CC1`: the result was inactive.

For the compound `CC(=O)[C@H]1CCC2C3CC[C@H]4C[C@H](O)CC[C@]4(C)C3CC[C@@]21C` (stereo not given in full), the result was inactive.

On to `CCCCc1ccc(C(=O)O)nc1`, for which the outcome was inactive.

For the compound `CC(C)Oc1cccnc1N(C)C1CCN(Cc2ccccc2)CC1`, the outcome was inactive.
